# According to PubChem BioAssay (NCATS):
# Inconclusive results are not listed. Active and inactive are the calls of the source. The call rests on the fitted dose curve; in most records, active means well fitted curve in the direction sought with a large enough effect; inconclusive means small, poorly fitted or top-dose-only effect, or another doubt; inactive means no such curve, though single readings can be large; an effect the other way counts as inactive or inconclusive.
# Legend:
# [1] = tested on: Zika virus NS2B-NS3 protease (linked construct); experiment: Confirmatory screen NINDS AMC qHTS for Zika virus inhibitors (AID 1347152); further: nearly all actives have a fitted effect of over 70% in size; further: potency means the concentration at half of the fitted maximal effect
# How it was run: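 Linked NS2B-NS3 1 nM, Tris pH 8.0/0.01% Tween 20; cpd 15 min RT dark; + Nle-KRR-AMC 10 µM (Km 18.3 µM); read 0 and 15 min, 340/450 nm; %inh vs controls, 4-param Hill.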
# [2] = tested on: Zika virus NS2B-NS3 protease (unlinked complex); experiment: Confirmatory screen GU AMC qHTS for Zika virus inhibitors (AID 1347153); further: nearly all actives have a fitted effect of over 70% in size;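 on Potency: enzyme at 25 nM with substrate at 10 µM below its Km of 18.3 µM; potency means the concentration at half of the fitted maximal effect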
# How it was run: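 Fluorescence change (ex 340/em 450 nm) over 15 min, ~20% substrate conversion, normalized to no-inhibitor and no-enzyme controls, then Hill-fitted. Unlinked protease at 25 nM; AMC peptide 10 µM.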
# [3] = Confirmatory screen GU Rhodamine qHTS for Zika virus inhibitors qHTS (AID 1347157); further: nearly all actives have a fitted effect of over 70% in size; further: potency means the concentration at half of the fitted maximal effect
# How it was run: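 Percent inhibition derives from the 15-min fluorescence change (ex 480, em 540 nm), normalized to no-enzyme and no-inhibitor wells. Reactions contained 25 nM NS2B-NS3 complex and 1.5 microM substrate in 10 mM Tris-HCl pH 8.0.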
# [4] = tested on: Zika virus NS2B-NS3 protease (unlinked complex); experiment: Primary screen GU Rhodamine qHTS for Zika virus inhibitors: Unlinked NS2B-NS3 protease assay (AID 1347159); further: nearly all actives have a fitted effect of over 60% in size; further: potency means the concentration at half of the fitted maximal effect
# How it was run: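 Enzyme 25 nM in Tris-HCl pH 8.0 + 0.01% Tween 20; compounds up to 114 microM, 15 min RT dark; + Rhod110 substrate 1.5 microM; read t0 and 15 min; delta fluorescence → % inhibition → 4-parameter Hill fit.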
# [5] = tested on: Zika virus NS2B-NS3 protease (linked construct); experiment: Primary screen NINDS Rhodamine qHTS for Zika virus inhibitors (AID 1347160); further: nearly all actives have a fitted effect of over 55% in size; further: potency means the concentration at half of the fitted maximal effect
# How it was run: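 Enzyme (25 nM, linked NS2B-NS3) was preincubated 15 min with compound in 10 mM Tris-HCl pH 8.0, 0.01% Tween 20. Rhodamine110 substrate (1.5 microM) was then added and fluorescence read at start and after 15 min.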
# [6] = Confirmatory screen NINDS Rhodamine qHTS for Zika virus inhibitors (AID 1347161); further: nearly all actives have a fitted effect of over 60% in size; further: potency means the concentration at half of the fitted maximal effect
# How it was run: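 Percent inhibition, normalized to uninhibited and enzyme-free controls, is fitted to a 4-parameter Hill equation. Fluorescence change comes from a 15-min cleavage of 1.5 microM bis-peptide Rhodamine110 substrate by 25 nM linked NS2B-NS3 at room temperature.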
# [7] = tested on: Zika virus NS2B-NS3 protease (linked); experiment: 384 well plate NINDS AMC confirmatory qHTS for Zika virus inhibitors (AID 1347163); further: nearly all actives have a fitted effect of over 50% in size; further: potency means the concentration at half of the fitted maximal effect
# How it was run: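 Enzyme (5, 30 or 60 nM final) first met test compounds for ~15 min. The AMC-tagged peptide Ac-VKTGKR-AMC followed at 30 microM. Fluorescence was then recorded at 25 min and scaled against no-enzyme and no-inhibitor wells.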
# [8] = Vero cells viability qHTS for Zika virus inhibitors (AID 1347167)
# How it was run: (§1)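 To flag cytotoxic protease inhibitors, viability is measured by ATP-dependent luminescence (CellTiter Glo) after cells attached overnight receive compound for 24 to 48 hours in DMEM with 4% FBS.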
# [9] = HepG2 cells viability qHTS for Zika virus inhibitors (AID 1347168)
# How it was run: as §1
# [10] = tested on: Zika virus NS2B-NS3 protease; experiment: Primary screen GU AMC qHTS for Zika virus inhibitors (AID 1347154); further: nearly all actives have a fitted effect of over 70% in size; further: potency means the concentration at half of the fitted maximal effect
# How it was run: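 Unlinked Zika NS2B hydrophilic domain/NS3 protease domain noncovalent complex (25 nM final) in 10 mM Tris-HCl pH 8.0, 0.01% Tween 20, with AMC peptide substrate. Fluorescence (ex 340, em 450 nm) change over 15 min, room temperature; percent inhibition fitted to 4-parameter Hill equation.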
# [11] = Tertiary RLuc qRT-PCR qHTS assay for Zika virus inhibitors (AID 1347169); further: nearly all actives have a fitted effect of over 55% in size; further: potency means the concentration at half of the fitted maximal effect
# How it was run: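 Luminescence read-out: live-cell Renilla luciferase substrate applied to infected Vero cells, signal measured after 1-1.5 hrs. Cells had received compound before ZIKV-RLuc (Cambodian strain, MOI 1-2) infection and were incubated 48-72 hrs at 37 degrees C.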
# [12] = tested on: Zika virus NS2B-NS3 protease (linked construct); experiment: 384 well plate NINDS Rhodamine confirmatory qHTS for Zika virus inhibitors (AID 1347164);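 further: fluorescence from protease cleavage of Ac-LKRR-rhodamine 110 substrate; nearly all actives have a fitted effect of over 65% in size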; further: potency means the concentration at half of the fitted maximal effect
# How it was run: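 Fluorescence read at ex 485 nm/em 538 nm, 25 min after adding 10 microM Ac-LKRR-Rd substrate at room temperature in the dark; signal normalized to no-enzyme and no-inhibitor controls. Enzyme final 5, 30 or 60 nM; compounds, ~15 min preincubation.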
# [13] = ZIKV-mCherry secondary qHTS for Zika virus inhibitors (AID 1347158); further: potency means the concentration at half of the fitted maximal effect
# How it was run: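 This orthogonal imaging screen measured ZIKV-mCherry infection of Vero cells exposed to compound, MOI 1, 48-72 h. Percent infection came from segmented nuclei scored mCherry-positive above 3 SD of negative controls.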
smiles,measurement,setting,value
CC1(C)CCC(C)(C)c2cc(C3(c4ccc(C(=O)O)cc4)OCCO3)ccc21,Potency,[1],44.1 µM (active)
same,Potency,[2],39.3 µM (active)
same,Potency,[3],12.4 µM (active)
same,Potency,[4],10 µM (active)
same,Potency,[5],5.62 µM (active)
same,Potency,[6],7.84 µM (active)
same,Potency,[7],inactive
same,outcome,[8],inactive
same,outcome,[9],inactive
Nc1ccccc1N,Potency,[10],inactive
COc1c(Nc2ncc(Cl)c(N[C@H]3[C@@H](C(N)=O)[C@@H]4C=C[C@H]3C4)n2)ccc2c1CC[C@@H](N1CCOCC1)CC2,Potency,[4],inactive
O=C1NC(Cc2c[nH]c3ccccc23)C(=O)NC1Cc1c[nH]c2ccccc12 (centres undefined),Potency,[4],inactive
O=C(O)c1ccccc1NCCc1ccccc1,Potency,[10],31.6 µM (active)
CC(C)(C)Nc1nc2cc(Cl)c(Cl)cc2nc1S(C)(=O)=O,Potency,[3],inactive
same,Potency,[4],89.1 µM (active)
same,Potency,[5],inactive
same,Potency,[6],inactive
same,Potency,[11],10.4 µM (active)
COc1cc(Nc2nc3ccccc3nc2NS(=O)(=O)c2ccc(NC(=O)c3ccc(OC)c(C)c3)cc2)cc(OC)c1,Potency,[1],12.4 µM (active)
same,Potency,[2],11.1 µM (active)
same,Potency,[3],3.12 µM (active)
same,Potency,[5],8.91 µM (active)
same,Potency,[6],2.78 µM (active)
same,Potency,[7],inactive
same,Potency,[12],22.4 µM (active)
same,outcome,[8],inactive
same,outcome,[9],inactive
COc1ccc(C(=O)C2CCN(CC(=O)N(Cc3nc4c(c(=O)[nH]3)COCC4)CC3CC3)CC2)cc1,Potency,[3],inactive
same,Potency,[4],inactive
same,Potency,[6],inactive
COc1ccc(Cl)c(Nc2nc3ccccc3nc2NS(=O)(=O)c2cccc(NC(=O)C(C)(C)N)c2)c1,Potency,[3],5.55 µM (active)
same,Potency,[13],15.8 µM (active)
same,Potency,[4],7.94 µM (active)
same,Potency,[6],5.55 µM (active)
same,Potency,[7],2.51 µM (active)
same,Potency,[12],3.98 µM (active)
same,outcome,[8],inactive
same,outcome,[9],inactive
same,Potency,[11],14.7 µM (active)
CC1=C(C(=O)OCc2ccccc2)C(c2ccc(-c3ccccc3)cc2)NC(=O)N1CCCCCC(=O)O (centres undefined),Potency,[1],22.1 µM (active)
same,Potency,[2],31.2 µM (active)
same,Potency,[3],2.48 µM (active)
same,Potency,[4],3.16 µM (active)
same,Potency,[5],7.94 µM (active)
same,Potency,[6],2.48 µM (active)
same,Potency,[7],3.55 µM (active)
same,Potency,[12],0.631 µM (active)
same,outcome,[8],inactive
same,outcome,[9],inactive
same,Potency,[11],23.4 µM (active)
Cc1ccc(NC(=O)Nc2cc(C(F)(F)F)ccc2F)cc1Nc1ccc2c(c1)NC(=O)/C2=C\c1ccc[nH]1,Potency,[4],39.8 µM (active)
C=CC/C=C\C/C=C\CCCCCCCc1cccc(O)c1C(=O)O,Potency,[1],10.9 µM (active)
same,Potency,[2],6.85 µM (active)
same,Potency,[3],4.32 µM (active)
same,Potency,[4],8.91 µM (active)
same,Potency,[6],2.73 µM (active)
same,Potency,[7],44.7 µM (active)
same,Potency,[12],inactive
same,outcome,[8],inactive
same,outcome,[9],inactive
same,Potency,[11],inactive
O=C(O)/C=C/c1ccc(-c2ccc(O)c(C34CC5CC(CC(C5)C3)C4)c2)cc1,Potency,[1],35 µM (active)
same,Potency,[2],44.1 µM (active)
same,Potency,[3],1.11 µM (active)
same,Potency,[4],2.24 µM (active)
same,Potency,[5],2.24 µM (active)
same,Potency,[6],1.24 µM (active)
same,Potency,[7],inactive
same,Potency,[12],3.55 µM (active)
same,outcome,[9],inactive
same,Potency,[11],0.415 µM (active)
O=S(=O)(c1ccccc1)c1cnc2c(N3CCNCC3)cccc2c1,Potency,[3],inactive
same,Potency,[6],inactive
same,Potency,[11],inactive
CC1(C)CC[C@]2(C(=O)O)CC[C@]3(C)C(=CCC4[C@@]5(C)C[C@@H](O)[C@H](O)C(C)(C)C5CC[C@]43C)C2C1 (some centres undefined),Potency,[3],8.57 µM (active)
same,Potency,[4],14.1 µM (active)
same,Potency,[5],10 µM (active)
same,Potency,[6],6.07 µM (active)
same,Potency,[7],56.2 µM (active)
same,Potency,[12],6.31 µM (active)
same,outcome,[8],inactive
same,outcome,[9],inactive
same,Potency,[11],9.06 µM (active)
CC(=O)O[C@@H]1C[C@H](O)[C@@]23CO[C@H](O)[C@]1(C)C2C[C@@H](O)[C@]1(C)C3C(=O)[C@H](OC(C)=O)[C@@]2(C)[C@H](c3ccoc3)C[C@H]3O[C@]321 (some centres undefined),Potency,[4],inactive
N#CC(c1ccnc(OCc2ccc(CN3CCOCC3)cc2)n1)c1nc2ccccc2s1 (centres undefined),Potency,[1],inactive
same,Potency,[2],inactive
same,Potency,[3],31.2 µM (active)
same,Potency,[4],3.98 µM (active)
same,Potency,[5],7.94 µM (active)
same,Potency,[6],31.2 µM (active)
same,Potency,[12],5.01 µM (active)
same,outcome,[8],inactive
same,outcome,[9],inactive
C=C[C@H]1[C@H](O[C@@H]2O[C@H](CO)[C@@H](O)[C@H](O)[C@H]2O)OC=C(C(=O)OC)[C@H]1CCOC(=O)c1cc(O)c(O)c(O)c1,Potency,[1],inactive
same,Potency,[5],8.91 µM (active)
same,Potency,[6],10.8 µM (active)
same,outcome,[8],inactive
same,outcome,[9],inactive
same,Potency,[11],inactive
O=C(O)c1ccccc1NC(=O)N1CCC(c2ccccc2C(F)(F)F)CC1,Potency,[4],22.4 µM (active)
CC(=O)O[C@H]1C(=O)[C@@]2(C)[C@H]([C@H](OC(=O)c3ccccc3)[C@]3(O)C[C@H](OC(=O)[C@H](O)[C@@H](NC(=O)c4ccccc4)c4ccccc4)C(C)=C1C3(C)C)[C@]1(OC(C)=O)CO[C@@H]1C[C@@H]2O,Potency,[10],inactive
same,Potency,[4],inactive
same,Potency,[5],inactive
CCC(C(=O)O)c1ccc(N2Cc3ccccc3C2=O)cc1 (centres undefined),Potency,[10],inactive
